Screens: PubChem BioAssay, National Center for Advancing Translational Sciences (NCATS)
HCV inhibitor = inhibitors of hepatitis C virus infection; Potency, µM (top dose mostly 41.8 µM), hits mostly inhibitors; AID 651820; Huh7.5.1 HCVcc-Cre infection, luciferase reporter, 44 h; 3.4% of 340,000 active
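HCVcc-Cre virus at an moi near 0.5 was added right after compound to cells cultured 4 h from seeding (1,000 cells/well). Luciferase activity was determined 44 h later, 15 min after substrate addition at RT.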
Sm TGR inh = blocks Schistosoma mansoni thioredoxin glutathione reductase. purified TGR, DTNB reduction, TNB absorbance 405 nm. Potency, µM (highest dose often 114 µM), most hits filed as inhibitors. 3% of 360,000 active. AID 485364; note: nearly all actives have a fitted effect of over 60% in size
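TGR 20 nM + NADPH 100 uM (dispensed conc.), cpd preinc 15 min RT; start with NADPH (500 uM addition) then DTNB (15 mM addition). Kinetic TNB absorbance, 405 nm filter. Four-parameter Hill fit across titration.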
RE007 growth inh = less growth of the S. pombe RE007 Vpr strain | S. pombe RE007 Vpr strain, BacTiter-Glo ATP luminescence, 24 h | Potency, µM (highest dose often 92.2 µM), hits mostly inhibitors | 0.21% of 360,000 active | AID 651644; active = well fitted falling curve with a large enough effect; inconclusive = small, poorly fitted or top-dose-only effect; inactive = no such curve, though single readings can be large or run the other way; note: nearly all actives have a fitted effect of over 50% in size
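Fission yeast strain RE007, carrying one chromosomally integrated HIV-1 vpr copy, was seeded at OD 0.01 in PMG+AL medium with 23 nL pinned compound. After 24 h at 30 °C and 99% humidity, viability was read by BacTiter-Glo luminescence.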
Marburg entry inh = blocks Marburg virus binding to or entry into cells | Potency, µM (series often up to 37.8 µM), actives largely listed as inhibitors | 1.8% of 300,000 active | Marburg virus pseudotyped entry inhibition, cell reporter; calls by dose curve; tested in HEK293 cells
FMDV antiviral = blocks foot and mouth disease virus | Potency, µM (highest dose often 57.9 µM), most hits filed as inhibitors | 1.2% of 410,000 active | FMDV antiviral cell-based qHTS; calls by dose curve; tested in HEK293T cells; note: read-out not given here; nearly all actives have a fitted effect of over 45% in size
LASV entry inh = inhibitors of Lassa virus binding or cell entry. 1.2% of 300,000 active. Potency, µM (doses to about 37.9 µM), hits mostly inhibitors. Lassa virus pseudotype entry inhibition, cell reporter; calls by dose curve; tested in HEK293 cells; note: nearly all actives have a fitted effect of over 50% in size
Hits are given with their value; - = inactive; ? = inconclusive; . = not tested or not shown; [ ] = dose if it differs, or a comment. Rows were chosen to be rich in hits. Some 7.2% of all compounds tested hit in one or more screens of this group. Unless noted, calls come from the whole dose curve; as a rule, active = well fitted curve in the direction sought with a large enough effect; inconclusive = small, poorly fitted or top-dose-only effect, or another doubt; inactive = no such curve, though single readings can be large; an effect the other way counts as inactive or inconclusive.

SMILES	HCV inhibitor	Sm TGR inh	RE007 growth inh	Marburg entry inh	FMDV antiviral	LASV entry inh
O=C(O)/C=C\C(=O)NNC(=O)c1cc(-c2ccccc2)n[nH]1	-	22µM	-	-	-	-
Cc1ccc(CNC(=O)C(=O)Nc2c3c(nn2-c2ccc(F)cc2)CSC3)cc1	.	-	.	.	-	-
Clc1ccc2nnnc(-c3ccccc3)c2c1	4.47µM	-	-	6.51µM	?	10.3µM
N#Cc1c2n(c3c(=O)n(Cc4ccccc4Cl)cnc13)CCCC2	11µM	-	-	?	-	?
COc1ccc(N(CC(=O)Nc2ccc(OC)cc2OC)S(=O)(=O)c2ccccc2)cc1	?	-	-	?	-	?
COC(=O)[C@H](NC(=O)c1cc([C@@H](NC(=O)OC(C)(C)C)C(C)C)sc1N)C(C)C	.	.	-	.	-	.
O=C(/C=C/c1ccccc1Cl)c1ccccc(=O)c1O	?	4.5µM	-	?	?	?
CC(NC(=O)c1ccccc1Cl)C(=O)N1CCN(Cc2ccc3c(c2)OCO3)CC1 (configuration not stated)	-	14µM	-	-	-	-
O=C(CSc1nnc(Cn2nnc3ccccc32)o1)N(Cc1ccc(Cl)cc1)c1ccccc1	6.31µM	-	-	6.31µM	?	?
CC(=O)c1cccc(NC(=O)CSc2nc3c(=O)n(C)c(=O)n(C)c3n2C)c1	.	-	.	.	-	-
CCn1ccc(=N)cc1	-	-	-	-	-	-
CCN(CC)S(=O)(=O)c1ccc(NC(=O)c2ccc(N(C)S(C)(=O)=O)cc2)cc1	4.5µM	-	-	-	4µM	?
COc1cc(/C=C2\SC(=O)N(CC(=O)Nc3cccc(C)c3)C2=O)cc([N+](=O)[O-])c1O	-	-	-	-	?	-
CCCCCCN1C[C@H](n2cc(-c3ccc(F)cc3)nn2)[C@@H](O)C[C@@H]1c1ccc(C)cc1	.	.	-	.	-	.
COc1ccc2nc3cc(Cl)ccc3c(C#N)c2c1	-	-	-	-	-	-
CC(=O)c1ccccc1OCC(O)CN1CCN(C(c2ccccc2)c2ccccc2)CC1 (configuration not stated)	10µM	-	-	?	-	-
COc1cc(/C=C(\C#N)c2nc3ccccc3[nH]2)ccc1OCc1cccc(C(F)(F)F)c1	.	-	.	?	-	?
CCn1c(O)c(/C=C2\C=NN=C2c2ccc(C)cc2)sc1=S	-	-	-	-	-	-
Cc1ccc2c(c1)C(c1ccccc1)N(C(=O)c1ccc(S(=O)(=O)N3CCCC3)cc1)CC(=O)N2 (configuration not stated)	.	-	.	-	-	-
COc1cc2c(cc1NC(=O)CCCCCN1C(=O)CCC1=O)oc1ccccc12	3.55µM	-	-	-	-	-
CC(C)C[C@H]1CN(CCCC[C@H]2CNC(=O)C(=O)N2CCc2ccc(O)cc2)C(=O)C(=O)N1CCc1ccccc1	.	.	-	.	-	.
NC(=O)C1(N2CCCCC2)CCN(Cc2nc(-c3cccs3)no2)CC1	-	-	-	.	35µM	.
CC(C)C1NC(C(=O)O)Cc2c1[nH]c1ccccc21 (configuration not stated)	-	?	-	?	-	-
Cc1ccc(CN2CC(C(=O)N3CCN(c4ccccc4O)CC3)CC2=O)cc1 (configuration not stated)	?	-	-	-	?	11µM
CN1C(=O)NC(=O)/C(=C/c2ccc([N+](=O)[O-])s2)C1=O	-	8.9µM	?	-	?	-
SMILES	HCV inhibitor	Sm TGR inh	RE007 growth inh	Marburg entry inh	FMDV antiviral	LASV entry inh
O=C(O)c1ccccc1NC(=O)C1CCCO1 (configuration not stated)	-	-	-	-	-	-
CC(C)(C)c1ccc(C(=O)Nc2ccc(CN3CCS(=O)(=O)CC3)cc2)cc1	5.6µM	-	-	?	?	?
CC1(C)CC2CC(C)(CN2Cc2c(O)ccc3ccccc23)C1 (configuration not stated)	-	6.3µM	-	.	-	.
C=CC1CN(C(=O)OCC(Cl)(Cl)Cl)C2CC3c4ccc(OC)cc4NC3C3CC1C2CO3 (configuration not stated)	10µM	.	-	.	?	.
COc1cc(C(=O)Nc2ccc(NC(=O)c3cccc(Cl)c3)nc2)cc(OC)c1OC	3.98µM	-	-	?	-	?
CC(C)c1c(C(=O)NCCN2CCOCC2)cnn1-c1nccc(-c2cccs2)n1	.	.	.	.	-	.
O=C1C2=C(C(=O)c3ccccc31)[C@H]1O[C@](c3ccsc3)(Cc3c1ccc1ccccc31)O2	.	.	.	-	.	.
COc1cccc(CN2CCC(n3nccc3NC(=O)CCCc3ccccc3)CC2)c1O	?	8.9µM	-	.	-	.
O=C(Nc1cccc(S(=O)(=O)NC2=NCCCCC2)c1)c1cc(-c2ccco2)nc2ccccc12	?	11.2µM	-	-	-	?
NC(=O)N/N=C/C=C/c1ccccc1	-	.	-	?	-	-
O=C(CSC1c2ccccc2-c2ccccc21)N/N=C/c1ccccc1O	?	-	-	8.2µM	?	12µM
CCOc1ccc(C(=O)/C=C/c2ccc(SC)cc2)cc1	?	-	-	-	-	-
c1ccc(-c2noc(-c3ccno3)n2)nc1	-	-	-	.	-	.
Cc1ccccc1C(=O)Nc1ccnn1C1CCN(C(C)Cc2ccccc2F)CC1 (configuration not stated)	10µM	-	-	.	-	.
O=C(CN1CCCN(S(=O)(=O)c2ccc(Br)cc2)CC1)Nc1cccc(C(F)(F)F)c1	.	35.5µM	.	?	-	-
CCC1=NNc2cccc3c(OC)ccc1c23	.	10µM	.	.	.	.
Cc1cccc(C)c1NC(=O)CN1C(=O)c2ccccc2Sc2ncccc21	.	-	.	.	-	-
COC(=O)c1cc2oc(C)cc2n1Cc1ccc(Br)cc1F	.	-	.	-	-	.
COc1ccc(C(=O)CN2C(=O)N(c3ccc(C(C)=O)cc3)S(=O)(=O)c3ccccc32)cc1	.	-	.	.	-	?
COc1cc2c(cc1NC(=O)CN1C(=O)NC3(CCc4ccccc43)C1=O)oc1ccccc12 (configuration not stated)	?	-[11.4 µM]	-	11.6µM	-	?
O=C(C=P(c1ccccc1)(c1ccccc1)c1ccccc1)c1ccccc1-c1ccccc1C(=O)C=P(c1ccccc1)(c1ccccc1)c1ccccc1	?	.	-	?	20µM	2.2µM
Cc1ccccc1-c1nc(CS(=O)(=O)CC(=O)NCCCc2ccccc2)c(C)o1	.	-	.	-	-	-
N#Cc1c(-c2ccc(Cl)cc2)n(O)c2ccccc12	?	.	?	8.9µM	-	13µM
CCCCn1cc2c(c1-c1ccccc1Br)c(=O)n(C)c(=O)n2C	.	-	.	-	?	-
COC(=O)c1cc(C(=O)OCC(=O)N(C)C2CCS(=O)(=O)C2)cc([N+](=O)[O-])c1 (configuration not stated)	-	-	-	-	-	-
SMILES	HCV inhibitor	Sm TGR inh	RE007 growth inh	Marburg entry inh	FMDV antiviral	LASV entry inh
COc1ccc(CNC(=O)C(C)N(Cc2ccccc2OC)C(=O)c2snc(C(N)=O)c2N)cc1 (configuration not stated)	10µM	-	-	-	-	.
COc1ccc(F)cc1-c1cc(NC=O)c2ncc(-c3cc(OC)c(OC)c(OC)c3)n2c1	.	.	-	.	31.6µM	.
Nc1ncc(S(=O)(=O)NCc2ccccc2F)cn1	.	-	.	.	-	-
CC12CC3(C)CC(C)(C1)CC(NC(=O)N1CCCC1)(C2)C3	-	-	3.5µM	?	?	-
CN(C)c1ccc(N=Nc2nc3ccccc3n2C)cc1	10µM	-	11µM	.	4µM	.
Cc1ccc(C(=O)N(Cc2cc3cc4c(cc3nc2N2CCOCC2)CCC4)CC2CCCO2)cc1 (configuration not stated)	.	.	.	.	-	.
